In PubChem BioAssay AID1671202 (University of Kansas High Throughput Screening Laboratory, 2021):
Values joined by “and” are separate entries in the source; they are usually repeats but may differ in a detail not shown here. Equal values may be shown once. Among all 190,000 compounds or so, about 6,900 (3.6%) were called active. The sample holds actives, similar compounds and a random draw of the others, so the mix is not that of the screen. Unmarked numbers belong to inactive results. Rule as the data show it: active = inhibition above about 50%; inactive = the rest.

The molecules below were run against Huntingtin (Homo sapiens) (UniProt P42858) (assay: mutant huntingtin-calmodulin interaction inhibitors – biochemical, AlphaScreen, primary screen (AID 1671202;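 also: 0% = both proteins with DMSO and 100% = one protein alone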)). Conditions: AlphaScreen His-mHTT/GST-CaM binding, luminescence; at 15 µM, stronger effect = higher value.
Huntingtin (Homo sapiens), sequence (P42858 whole entry, looked up, stated change not applied): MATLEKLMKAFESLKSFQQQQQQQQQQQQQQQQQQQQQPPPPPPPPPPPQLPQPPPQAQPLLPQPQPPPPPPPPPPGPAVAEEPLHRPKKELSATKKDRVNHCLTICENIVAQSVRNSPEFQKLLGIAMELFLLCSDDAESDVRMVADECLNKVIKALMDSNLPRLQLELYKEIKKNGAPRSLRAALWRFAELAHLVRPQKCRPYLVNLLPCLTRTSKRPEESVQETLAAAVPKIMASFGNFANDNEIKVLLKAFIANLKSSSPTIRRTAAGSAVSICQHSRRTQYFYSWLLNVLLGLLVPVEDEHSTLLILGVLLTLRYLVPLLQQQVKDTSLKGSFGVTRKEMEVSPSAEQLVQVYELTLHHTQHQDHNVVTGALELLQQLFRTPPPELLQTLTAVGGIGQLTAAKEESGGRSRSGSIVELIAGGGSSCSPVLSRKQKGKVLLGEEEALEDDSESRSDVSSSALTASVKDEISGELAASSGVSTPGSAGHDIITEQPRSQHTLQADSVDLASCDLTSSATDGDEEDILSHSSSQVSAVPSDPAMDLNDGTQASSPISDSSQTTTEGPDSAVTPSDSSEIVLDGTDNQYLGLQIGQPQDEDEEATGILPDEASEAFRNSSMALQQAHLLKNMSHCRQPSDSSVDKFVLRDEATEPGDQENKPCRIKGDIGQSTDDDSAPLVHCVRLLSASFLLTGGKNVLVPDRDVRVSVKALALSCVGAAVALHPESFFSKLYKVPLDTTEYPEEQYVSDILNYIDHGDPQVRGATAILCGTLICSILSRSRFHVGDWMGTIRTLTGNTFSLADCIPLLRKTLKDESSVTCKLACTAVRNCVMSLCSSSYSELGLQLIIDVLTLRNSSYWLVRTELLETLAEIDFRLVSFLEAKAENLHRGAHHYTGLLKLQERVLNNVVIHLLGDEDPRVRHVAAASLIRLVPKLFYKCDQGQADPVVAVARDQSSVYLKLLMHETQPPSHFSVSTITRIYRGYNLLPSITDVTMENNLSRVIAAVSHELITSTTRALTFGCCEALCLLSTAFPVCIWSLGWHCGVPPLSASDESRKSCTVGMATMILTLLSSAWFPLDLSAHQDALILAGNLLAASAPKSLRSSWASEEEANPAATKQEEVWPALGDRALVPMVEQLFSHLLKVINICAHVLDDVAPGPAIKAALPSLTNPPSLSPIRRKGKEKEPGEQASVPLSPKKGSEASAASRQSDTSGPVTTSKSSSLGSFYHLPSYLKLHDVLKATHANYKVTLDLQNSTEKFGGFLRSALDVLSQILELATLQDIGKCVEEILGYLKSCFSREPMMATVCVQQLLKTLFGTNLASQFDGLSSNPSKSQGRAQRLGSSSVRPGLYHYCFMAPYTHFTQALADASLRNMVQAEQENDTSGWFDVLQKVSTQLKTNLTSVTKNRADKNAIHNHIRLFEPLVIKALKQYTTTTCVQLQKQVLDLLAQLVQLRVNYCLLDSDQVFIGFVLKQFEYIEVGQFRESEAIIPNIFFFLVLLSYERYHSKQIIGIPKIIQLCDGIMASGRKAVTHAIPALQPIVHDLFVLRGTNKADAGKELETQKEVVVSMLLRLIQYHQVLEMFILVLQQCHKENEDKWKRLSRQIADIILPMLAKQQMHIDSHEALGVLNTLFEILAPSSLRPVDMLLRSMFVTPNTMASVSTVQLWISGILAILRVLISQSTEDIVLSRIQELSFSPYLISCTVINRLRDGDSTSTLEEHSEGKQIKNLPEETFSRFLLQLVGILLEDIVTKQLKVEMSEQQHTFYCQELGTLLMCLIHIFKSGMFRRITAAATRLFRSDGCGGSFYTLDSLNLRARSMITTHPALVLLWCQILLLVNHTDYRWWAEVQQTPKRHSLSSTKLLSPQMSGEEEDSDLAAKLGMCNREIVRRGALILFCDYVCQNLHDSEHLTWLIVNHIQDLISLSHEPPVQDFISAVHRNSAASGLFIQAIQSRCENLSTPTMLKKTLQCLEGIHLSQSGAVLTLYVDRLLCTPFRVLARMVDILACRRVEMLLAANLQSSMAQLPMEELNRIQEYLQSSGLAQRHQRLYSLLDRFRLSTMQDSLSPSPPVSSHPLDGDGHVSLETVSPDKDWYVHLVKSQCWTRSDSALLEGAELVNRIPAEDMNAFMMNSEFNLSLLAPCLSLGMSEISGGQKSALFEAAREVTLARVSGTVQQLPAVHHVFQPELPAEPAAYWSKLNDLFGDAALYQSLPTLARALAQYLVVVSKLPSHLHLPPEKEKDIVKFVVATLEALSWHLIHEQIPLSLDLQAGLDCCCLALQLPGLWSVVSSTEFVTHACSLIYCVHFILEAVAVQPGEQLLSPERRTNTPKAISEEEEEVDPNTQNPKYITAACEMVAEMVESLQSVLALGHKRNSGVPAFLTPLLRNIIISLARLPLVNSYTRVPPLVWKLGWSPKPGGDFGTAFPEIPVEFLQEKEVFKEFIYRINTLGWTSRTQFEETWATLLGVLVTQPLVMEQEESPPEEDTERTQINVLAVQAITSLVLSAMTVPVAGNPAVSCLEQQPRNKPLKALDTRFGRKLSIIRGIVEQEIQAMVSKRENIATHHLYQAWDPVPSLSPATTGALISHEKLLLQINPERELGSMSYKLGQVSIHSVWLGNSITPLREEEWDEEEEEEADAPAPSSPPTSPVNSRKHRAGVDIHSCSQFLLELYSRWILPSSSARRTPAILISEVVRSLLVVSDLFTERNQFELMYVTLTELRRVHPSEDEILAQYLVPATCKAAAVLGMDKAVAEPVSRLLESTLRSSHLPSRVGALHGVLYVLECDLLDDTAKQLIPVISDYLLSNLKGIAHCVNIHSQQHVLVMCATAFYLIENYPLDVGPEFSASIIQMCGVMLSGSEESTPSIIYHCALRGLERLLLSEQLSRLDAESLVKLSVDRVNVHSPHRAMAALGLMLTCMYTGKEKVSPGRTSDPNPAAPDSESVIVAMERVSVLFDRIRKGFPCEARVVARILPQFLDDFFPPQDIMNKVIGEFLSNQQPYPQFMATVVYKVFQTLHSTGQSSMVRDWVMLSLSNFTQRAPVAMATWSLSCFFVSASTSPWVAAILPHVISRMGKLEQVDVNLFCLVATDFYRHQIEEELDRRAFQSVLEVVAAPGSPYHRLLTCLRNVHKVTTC

| Structure (SMILES) | inhibition |
| --- | --- |
| COc1ccc(N2COc3ccc4c(=O)c(-c5ccccc5)coc4c3C2)c(OC)c1 | 75.6% (active) |
| CCCN(CCC)CCCNC(=O)CSc1nc2nc(C)c(Cc3ccccc3)c(C)n2n1 | 7% |
| CC(=O)Nc1ccc(NC(=O)c2ccc(N(C)C)cc2)cc1 | 5.9% |
| O=C(CCC(=O)N1CC2CCCN2c2ccccc21)NCCCN1CCCCC1 (stereo not given) | 7.41% |
| Cc1cc(CNC(=O)CSc2ccncc2)no1 | -14.6% |
| CCCNC(=O)C1CCN(Cc2c(C)n(CC)c3ccccc23)CC1 | 7.5% |
| CCc1nc2c(NC(=O)Nc3cccc(C)c3)cccn2n1 | -3.6% |
| COCCn1ccc2c(OCC(=O)Nc3cccc([N+](=O)[O-])c3)cccc2c1=O | -19% |
| COc1cccc(CN2COc3ccc4c(c3C2)OC(=Cc2cccnc2)C4=O)c1 | 3.4% |
| COc1ccc(-n2ncc3c(N4CCc5ccccc54)ncnc32)cc1 | 11% |
| COCCCNC(=O)C1CCN(c2nnc(-c3ccccc3)o2)CC1 | 2.64% |
| Cn1cccc1C(=O)N1CC2CC1CC2NS(=O)(=O)c1cccs1 (stereo not given) | 14.1% |
| O=C(NCc1ccco1)N1CCC2(CC1)Nc1ccccc1-n1cccc12 | 67.5% (active) |
| CCC(C)NC(=O)c1ccc2c(c1)nc1n2CCCC1 (stereo not given) | -4.18% |
| Cc1ccc(NC(=O)C2CC(=O)N(CCc3c[nH]c4ccc(Cl)cc34)C2)c(C)c1 (stereo not given) | 65% (active) |
| CC(=O)C1=C(O)C(=O)N(c2nccs2)C1c1ccc([N+](=O)[O-])cc1 (stereo not given) | 10.1% |
| c1ccc(CN=C2Nc3ccccc3NC23CCCNC3)cc1 (stereo not given) | 25.7% |
| Cn1nc(C(=O)NCc2ccccc2)c2c1CCN(C(=O)c1cccc(F)c1)C2 | 64.8% (active) |
| CSc1ccc(C2C=C(c3ccc(Cl)s3)Nc3ncnn32)cc1 (stereo not given) | 21% |
| O=C(/C=C/c1ccco1)Nc1c2c(nn1-c1ccc(Cl)cc1)CSC2 | 98% (active) |
| CSCCC(NS(=O)(=O)c1cccs1)C(=O)O (stereo not given) | -3.2% |
| COCc1cc(C)nc2sc(C(N)=O)c(N)c12 | -5% |
| Cc1cccc(CNC(=O)CN2C(=O)C3CCCN3C(=O)c3cccc(C)c32)c1 (stereo not given) | -6.69% |
| CC(C)(c1ccccc1)c1ccc(OCC(=O)Nc2ncn[nH]2)cc1 | 16% |

| Structure (SMILES) | inhibition |
| --- | --- |
| Cc1ccc(NC(=O)c2ccc(Cl)c(Cl)c2)nc1 | -13.9% and -7% |
| O=C(Nc1ccc(Cn2cncn2)cc1)c1ccc(Cl)cc1 | 17.8% |
| O=[N+]([O-])c1ccc(C=Nc2cccc(Cl)c2)cc1 | 30% |
| CN1CCCN(C(=O)C2COC3(CCCCC3)N2C(=O)c2ccccc2)CC1 (stereo not given) | 1.3% |
| O=C(Nc1ccc(Cl)cc1)c1ccc(N2CC3CC(C2)c2cccc(=O)n2C3)c([N+](=O)[O-])c1 (stereo not given) | 6% |
| O=S(=O)(c1cc(Br)ccc1Br)N1CCOCC1 | -4% |
| COc1ccc(CN2CCc3nc(Nc4ccc5c(c4)OCCO5)ncc3C2)cc1 | 55.6% (active) |
| Cc1noc(-c2nn(C)c3c2CN(C(=O)Nc2cccc(C(F)(F)F)c2)CC3)n1 | 28.3% |
| O=C(Cc1csc(NC(=O)c2ncccn2)n1)Nc1cccc2nsnc12 | 99.8% (active) |
| CCN(CC)C(=NS(=O)(=O)c1ccccc1)c1ccc(Cl)cc1 | -3% |
| O=C1C2CC(Br)C(Br)CC2C(=O)N1c1ccc([N+](=O)[O-])cc1 (stereo not given) | 0% |
| C#CCOc1ccc(/C=C2\NC(=O)N(CC(=O)Nc3cccc(C)c3)C2=O)cc1OC | 3% |
| O=C(CCC(=O)N1CC2CCCN2c2ccccc21)NCc1cccc(Br)c1 (stereo not given) | 36.6% |
| CCOC1CCc2oc(-c3ccsc3)c(C#CC(C)(C)O)c21 (stereo not given) | 11.3% |
| COc1ccc(C2CC(c3cccc(F)c3)=NN2C(=O)CN2CCCCC2)cc1 (stereo not given) | 36.7% |
| O=C(Nc1ccccc1-c1nc2ccccc2[nH]1)c1ccccc1Cl | 45.7% |
| O=C(CSc1ncnc2c1[nH]c1ccccc12)N1CCc2ccccc2C1 | 0% |
| Cc1cccc(-c2cc(C3CCN(S(=O)(=O)c4ccc(C#N)cc4)CC3)[nH]n2)c1 | 9.71% |
| O=C(Nc1ccc([N+](=O)[O-])cc1Br)c1cncc(Br)c1 | -1% |
| COC(=O)c1cccc(NC(=O)N2CCc3c(nc4cc(-c5ccccc5)[nH]n4c3=O)C2)c1 | 7.79% |
| CCN(CC)C(=O)C1CCN(c2nc3ccc(-c4ccc(OC)cc4)nc3s2)CC1 | 66.8% (active) |
| CCOc1cccc2c1OC(c1ccc(OC)c(OC)c1)N1N=C(c3ccco3)CC21 (stereo not given) | 45% |
| O=C(Nc1ccccc1)N1CCN(Cc2ccccc2)CC1 | -7.6% |
| COc1ccccc1C(CCNCc1ccccc1)c1ccc2c(c1)OCO2 (stereo not given) | 47.4% |

| Structure (SMILES) | inhibition |
| --- | --- |
| CCCCN(CC)C(=O)c1cc(Cl)ccc1OC | -8.5% |
| CCOc1ccccc1NC(=O)c1nn(-c2ccccc2OC)c(=O)c2ccccc12 | -4% |
| O=C1NC(=O)/C(=C\c2ccc(-c3cccc(Cl)c3)o2)S1 | 58% (active) |
| CC1=NOC(=O)/C1=C/c1ccc(-c2cc(Cl)ccc2Cl)o1 | -2% |
| CCOc1cc(-c2ccc(O)c(OC)c2)cc(=O)c2c(C)oc(C)c12 | 51% (active) |
| CN(C)c1ccc(CCCNC(=O)C23CC4CC(CC(C4)C2)C3)cc1 | 1.3% |
| CC(C)Oc1ccc(C(=O)N2CCN(Cc3nc(-c4ccco4)cs3)CC2)cc1 | 9.1% |
| CCCC(=O)NC(c1ccccc1OC)c1cc([N+](=O)[O-])c2cccnc2c1O (stereo not given) | 100% (active) |
| COc1ccccc1NC(=O)c1cc(S(=O)(=O)NCc2ccccc2Cl)ccc1F | -3% |
| Cc1ccc(S(=O)(=O)Nc2ccccc2C(=O)NN)cc1 | 5.3% |
| COc1ccc(C2=NN3COc4ccc(Cl)cc4C3C2)cc1 (stereo not given) | 27% |
| CCOc1ccc(-n2nc(C(=O)Nc3ccc(F)cc3)c3ccccc3c2=O)cc1 | -5% |
| COCCNC(=O)c1ccc2c(c1)ncn2-c1ccc(C)c(Cl)c1 | 24% |
| O=C(c1ccccc1)N1CCC(CCNS(=O)(=O)c2cccc3nsnc23)CC1 | 50.2% (active) |
| Cn1cccc1CN(C(=O)Nc1ccccc1Cl)C1CC1 | 22% |
| COc1ccc(-c2cc3c(c4c2ccn4C)C2CCC3C2)cn1 (stereo not given) | 52.6% (active) |
| Cc1ccc(NC(=O)CC2COc3ccccc3NC2=O)cc1C (stereo not given) | -3.7% |
| CCn1cc2c3c(cccc31)CN(C(=O)Nc1ccc(C)cc1C)CC2 | 26.9% |
| CC(C)NC(=O)c1ccccc1NC(=O)c1ccc([N+](=O)[O-])cc1 | -2.9% |
| CC(=O)c1sc(NC(=O)c2ccccc2[N+](=O)[O-])nc1C | -19.4% |
| Cc1cccc(C(=O)N2CCN(c3nc4ccccc4n(CC(C)C)c3=O)CC2)c1 | -13.3% |
| N#Cc1ccc(C(=O)N2CCC(COc3ccc(C(=O)N4CCCC4)cc3)CC2)cc1 | 3.57% |
| CCCNC(=O)C1CCN(c2nc3ccsc3c(=O)n2Cc2ccccc2)CC1 | -1.4% |
| COc1ccc(C2CC(O)(C#Cc3ccccc3)C(C)C(c3ccc(OC)cc3)N2)cc1 (stereo not given) | 100% (active) |

| Structure (SMILES) | inhibition |
| --- | --- |
| COc1ccc(O)c(C(=O)CC(=O)c2cccc(F)c2)c1 | 58.1% (active) |
| CCCCN(C)Cc1c(O)ccc2c1OC(=Cc1cc(OC)c(OC)c(OC)c1)C2=O | -3.1% |
| O=C(c1ccccc1)c1cc(S(=O)(=O)C(F)(F)F)ccc1[N+](=O)[O-] | 34% |
| CCCCC(=O)Nc1n[nH]c(C)c1-c1ccc(Cl)cc1 | 2.8% |
| CCCNc1cc(N2CCCC(CCC(=O)Nc3ccc4c(c3)OCCO4)C2)ncn1 (stereo not given) | 62.5% (active) |
| Cc1ccc(C)c(N=c2oc3ccccc3cc2C(=O)Nc2nccs2)c1 | -4% |
| Cc1ccn2c(-c3csc(Nc4ccc(N)cc4)n3)c(C)nc2c1 | 64.7% (active) |
| CC(C)c1ccc(C2N3CC4(C)CN2CC(C)(C3)C4O)cc1 (stereo not given) | -5% and 3.2% |
| CCOc1cccc2cc(C(=O)Nc3nnc(-c4csc(C)n4)o3)oc12 | 54.6% (active) |
| O=c1[nH]c(-c2ccccc2)cn1-c1cccc(C(F)(F)F)c1 | 12% |
| COc1cc(/C=C2\SC(=N)N(c3ccccc3OC)C2=O)ccc1O | 36% |
| CC1CCN(CCNC(=O)CN2C(=O)C3CCCN3C(=O)c3ccc(F)cc32)CC1 (stereo not given) | 1.11% |
| COc1ccc(Cl)cc1C(=O)N1CCc2c(nc3cc[nH]n3c2=O)C1 | 9.45% |
| CCCc1[nH]nc2c1C1(CCOCC1)C(C#N)=C(N)O2 | -0.61% |
| Cc1[nH]c2ccccc2c1C(NS(=O)(=O)c1ccccc1)C(Cl)(Cl)Cl (stereo not given) | 30% |
| CCCOc1ccc(C2C3=C(CC(C)(C)CC3=O)Nc3ccc4ncccc4c32)cc1 (stereo not given) | 49% |
| CCN(Cc1ccccc1)C(=O)c1ccccc1Cl | -7.8% |
| O=C(Nc1ccccc1F)C1CC(=O)N(CCc2c[nH]c3ccc(F)cc23)C1 (stereo not given) | 9.18% |
| Cc1cccc(NS(=O)(=O)c2ccc3[nH]c4c(c3c2)CCCC4)c1 | 98.9% (active) |
| O=C1/C(=C/c2cccs2)CC2CC1C/C(=C\c1cccs1)C2=O | 31% |
| O=C(Cc1ccccc1F)N1CCOc2ccccc2C1 | 0.06% |
| CCN1/C(=C2\N=C(c3ccccc3)OC2=O)C=Cc2ccccc21 | 39% |
| NS(=O)(=O)c1ccc(NC(=O)Cc2csc(Nc3ccccn3)n2)cc1 | 33.1% |
